Compound activity from PubChem.
A selection: hits, their analogues and other compounds. The true share with any hit is near 21%.
Pf growth 96h: P. falciparum growth inhibition at 96 hour, primary screen for plastid delayed-death inhibitors | P. falciparum luciferase reporter growth, 96 h | Potency, µM (titrated, usually from 28.7 µM), inactives show at the highest dose activity change, negative = inhibition, usual class: inhibitors | 320,000 compounds, 6.9% hits; active means well fitted inhibition curve with a large enough effect; inconclusive means small, poorly fitted or top-dose-only effect, or another doubt; inactive means no such curve, though single readings can be large or run the other way; further: potency means the concentration at half of the fitted maximal effect; on the % scale 0 is the no-effect control and ±100 the full control effect
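Parasite growth measured via integrated firefly luciferase reporter in P. falciparum. Infected erythrocytes at 2% hematocrit, 0.05% parasitemia final were treated 96 hours at 37 C under 5% CO2, and luminescence was read.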
NS1 inh: influenza NS1 inhibition. Potency, µM (doses to about 46.1 µM), inactives show at the highest dose activity, positive = more growth. 270,000 compounds, 0.4% hits. AID 2326; further: potency means the concentration at half of the fitted maximal effect; actives are rising curves; nearly all actives have a fitted effect of over 50% in size
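S. cerevisiae expressing influenza A NS1, grown in glucose, washed, then diluted 1:100 into pH 6.0 -URA galactose medium with 23 nl compound. Growth recovery read as OD600; NS1-free strain serves as control.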
Cycloheximide cs: counter-screen for Shiga toxin inhibitors: cycloheximide protein synthesis inhibition. cell reporter, cycloheximide protein synthesis inhibition counterscreen. max response, %. 300,000 compounds, 12% hits; in the data active means max response mostly above about 13%, no sharp cut-off; inactive means mostly below about 14%; further: read at 38.3 µM for the half of the compounds with a filed dose; 0% is about no effect
Pf growth 48h: P. falciparum growth inhibition at 48 hours (one generation). P. falciparum luciferase growth in erythrocytes, 48 h. Potency, µM (highest dose often 28.7 µM), for the others: at the top dose activity change, negative = inhibition, actives largely listed as inhibitors. 310,000 compounds, 5.9% hits. AID 504832; active means well fitted inhibition curve with a large enough effect; inconclusive means small, poorly fitted or top-dose-only effect, or another doubt; inactive means no such curve, though single readings can be large or run the other way; further: potency means the concentration at half of the fitted maximal effect; on the % scale 0 is the no-effect control and ±100 the full control effect
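Parasite viability was followed by luminescence of a genomically integrated firefly luciferase. Cultures held 0.1% parasitemia at 2% hematocrit (final), incubated under 5% CO2 at 37 C.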
SARS PLpro yeast: inhibitors of SARS-CoV papain-like protease in yeast; 330,000 compounds, 0.19% hits; Potency, µM (series often up to 32.9 µM), inactives show at the highest dose activity, positive = growth rescue, usual class: activators; S. cerevisiae expressing SARS-CoV PLpro, growth rescue; further: potency means the concentration at half of the fitted maximal effect; 0% is about no effect; nearly all actives have a fitted effect of over 55% in size
Shiga toxin inh: Shiga toxin inhibition | Vero cells, Shiga toxin protein synthesis inhibition reporter | inhibition, % at 38.7 µM | 290,000 compounds, 9.2% hits; in the data active means inhibition mostly above about 28%, no sharp cut-off; inactive means mostly below about 43%; further: 0% is about no effect
* = called active by the depositor; ? = inconclusive; . = no result given; + = active, no number; [ ] = dose if it differs, or a comment. Unless noted, the call rests on the fitted dose curve.

SMILES	Pf growth 96h	NS1 inh	Cycloheximide cs	Pf growth 48h	SARS PLpro yeast	Shiga toxin inh
O=C(CSc1nnc(C2CC2)n1CC1CCCO1)Nc1ccc(Cl)cc1 (centres undefined)	30.2%	-0.9%	12.9	27.8%	-2.1%	31.4*
CCC(C(=O)NCc1ccco1)N(C(=O)CNS(=O)(=O)c1ccc(C)cc1)c1ccccc1OC (centres undefined)	20.5%	1.1%	-1.8	4.15µM*	1.0%	-20.1
C[C@H](CO)N1C[C@H](C)[C@@H](CN(C)Cc2ccc(Cl)c(Cl)c2)Oc2c(NC(=O)Cc3ccccc3)cccc2C1=O	.	.	.	.	1.6%	.
COC(=O)c1ccc(C(=O)OC)c(NC(=O)Nc2ccc3c(c2)OCO3)c1	.	-8.7%	24.6*	34.4%	-0.7%	61.7*
C=C1CCN([C@H](C(=O)NCc2ccccc2)C(C)C)S(=O)(=O)c2ccccc21	11.7µM*	3.3%	-2.9	?	0.4%	-3.8
O=C(Cc1ncc(C(F)(F)F)cc1Cl)NNc1cccc(F)n1	2.7%	-12.3%	-6.4	0.4%	0.2%	-13.0
Cc1ccc(C2(CC(=O)N3CCCC3)CCOC(C(C)C)C2)cc1 (centres undefined)	?	-2.0%	-0.5	.	3.2%	-2.4
C/C(=N\Nc1nc2c(s1)CCCC2)c1ccccc1	.	7.3%	43.2*	?	-1.8%	143.1*
CCn1cc(C(=O)Nc2ncccc2O)c(=O)c2cc(F)c(N3CCN(C(=O)c4ccco4)CC3)cc21	4.65µM*	22.4%	5.5	?	-4.1%	22.3
COc1ccc(N(CC(=O)NCc2ccccc2C)S(=O)(=O)c2ccccc2[N+](=O)[O-])c(OC)c1	10.4µM*	15.8%	-2.1	?	-0.8%	-16.9
O=C(/C=C\c1ccc(-c2cccc([N+](=O)[O-])c2)o1)N1CCOCC1	21.8%	-7.8%	37.3*	112.0%	-2.7%	60.9*
Cn1c(=O)c2c(-c3ccncc3)c3c(nc2n(C)c1=O)-c1ccccc1C3=O	.	6.7%	.	.	.	.
C/C(=N\Nc1nc(-c2ccc(C)cc2)nc2ccccc12)c1ccc([N+](=O)[O-])cc1	2.08µM*	-13.0%	7.9	0.2%	6.7%	11.3
Oc1cccc(/C=N/Nc2ccc(Cl)nn2)c1	10.6%	-38.4%	41.6*	.	-2.1%	68.1*
Cc1cc(NC(=O)c2ccc3c(c2)C(=O)N(C)C3=O)no1	2.94µM*	-4.1%	3.3	.	11.5%	-1.0
CC(=O)Nc1ccc(S(=O)(=O)N2CCN=C2SCc2ccccc2C)cc1	-19.7%	14.9%	-2.8	-23.9%	-6.3%	-6.9
O=C(N/N=C/c1cccc(OC(=O)c2ccc3c(c2)OCO3)c1)c1cncc(Br)c1	-28.3%	19.7%	48.8*	36.5%	-10.0%	56.1*
COCCN(Cc1ccccc1)C(=O)c1ccc(C(=O)c2ccccc2)cc1	?	.	.	?	0.0%	.
Cc1cccc(S(=O)(=O)N2CN(Cc3ccco3)c3nc4ccccc4nc32)c1	?	-3.7%	-2.9	?	-10.0%	-3.4
Cc1ccc(SCC(=O)OCC(=O)NCCC2=CCCCC2)cc1	7.4%	.	.	?	0.4%	.
COC(=O)C1(C)NC(=O)c2ccccc2N1 (centres undefined)	13.1µM*	3.3%	15.5*	-0.6%	2.9%	1.1
COc1cccc(NC(=O)C(c2ccccc2)N2CCCC2)c1 (centres undefined)	?	-2.1%	-1.7	0.0%	2.8%	2.5
O=C(Nc1nc2c(s1)CCCC2)Oc1ccccc1	13.4%	1.2%	21.3*	54.5%	1.6%	34.2*
Cc1cc(=O)oc2cc(OCC(=O)Nc3ccc(CN4CCOCC4)cc3)c(Cl)cc12	17.7%	-2.9%	18.2	4.6%	-0.9%	-11.4
Cc1cc(=O)oc(C)c1C(=O)OCC(=O)c1ccc2ccccc2c1	-0.4%	-16.8%	29.7*	.	-0.2%	52.2*
SMILES	Pf growth 96h	NS1 inh	Cycloheximide cs	Pf growth 48h	SARS PLpro yeast	Shiga toxin inh
Cc1c(C(=O)Nc2cccnc2)oc2ccc(Br)cc12	14.7%	-32.0%	33.6*	31.0%	-10.5%	75.0*
CN(C)C=NC1=NN(c2cccc(C(F)(F)F)c2)CC1	?	-23.4%	43.0*	14.4%	-16.7%	43.5*
COc1ccc(-c2c(C)nn3c(N4CCN(Cc5ccccc5)CC4)cc(C)nc23)cc1OC	20.0%	?	4.4	.	2.4%	34.3
O=C(/C=C/c1ccco1)NC(=S)Nc1nc(-c2ccc3ccccc3c2)cs1	?	17.6%	-1.4	30.0%	7.8%	-7.6
COc1cccc(CNC(=O)C(C)n2ccc3cc(S(=O)(=O)N4CCCC4)ccc32)c1 (centres undefined)	?	-4.3%	9.4	?	6.9%	-7.4
O=C1N2CN(C(c3ccccc3)c3ccccc3)CN=C2SC1(CO)CO	-62.1%	7.6%	-2.2	-24.1%	1.7%	-5.8
O=C(N/N=C\c1ccc(CNS(=O)(=O)c2ccccc2)o1)C(=O)Nc1ccc(F)cc1	0.0%	2.4%	14.0*	44.3%	6.8%	-3.8
CCCCn1nc(NC(=O)c2cccs2)c2cc3ccccc3nc21	58.4%	-9.7%	9.6	21.8%	-20.8%	34.3
O=C(c1ccc([N+](=O)[O-])cc1)N(C1=NCCCCS1)c1ccccc1	.	0.0%	-1.9	-10.0%	1.1%	3.1
CN(CC(=O)Nc1ccccc1Cl)CC(=O)Nc1c(F)cccc1F	12.8%	.	-3.3	-5.9%	-7.5%	-4.8
COC(=O)c1ccc(CSc2nc3ccccc3[nH]2)o1	66.4%	-12.5%	10.6*	34.7%	-8.8%	10.0
COC(=O)c1c(C)oc(C)c1S(=O)(=O)N1CCCC1	16.0%	2.2%	-1.9	49.8%	0.4%	-6.4
CCC(C)(C(=O)NC1CCCCC1)N(Cc1ccco1)C(=O)c1ccccn1 (centres undefined)	-2.5%	7.8%	-0.2	-18.2%	0.2%	-13.2
O=C(CSc1nnc(SCc2cccc3ccccc23)s1)N/N=C/C=C/c1ccccc1[N+](=O)[O-]	8.3%	21.4%	8.5	54.5%	-4.9%	1.1
CCOC(=O)C1CCCN(CC(=O)c2c[nH]c3ccc(C)cc23)C1 (centres undefined)	?	2.4%	-0.8	?	0.8%	5.0
O=C(c1ccc(Cl)cc1)c1ccccc1C(=O)N1CCOCC1	38.0%	-4.3%	-3.1	10.2%	-0.8%	-11.4
Fc1ccc(CN2CCN(c3ncccn3)CC2)cc1	?	5.0%	-1.9	.	0.6%	-12.8
NNC(=O)COc1ccccc1[N+](=O)[O-]	21.1%	1.7%	24.5*	11.4%	-1.3%	17.5
Cc1ccc(NC(=O)C2CCCN(c3ncccn3)C2)cc1C (centres undefined)	?	-14.5%	28.6*	34.7%	-1.8%	99.2*
CN(C(=O)COC(=O)c1ccc2c(c1)OCO2)C1CCCCC1	.	.	.	.	-14.8%	.
Cc1cc(OCC(=O)NCC2CCC(C(=O)O)CC2)c2c(C)c(Cc3ccccc3)c(=O)oc2c1 (centres undefined)	3.29µM*	3.7%	-4.0	11.7µM*	-6.6%	10.6
